Structures can show the parent of a compound that is named as a salt.
Columns and labels:
Conditions in all cases: 10 µM; exposure time 6 h
[1] = test system: Danio rerio larvae (5 dpf); test: difference in excitability vs DMSO (percentage points); higher = more excitable than DMSO
How it was run: (§1)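 Wild-type zebrafish larvae at 5 dpf were kept in 96-well plates and exposed for 6 h to 100 µL egg water holding library compound at a final concentration of 10 µM. From 3 h into exposure, the plates were held at 28.5 ℃ and photographed every 6 s through a 3-h programme of moving lines and 100 ms, 400Hz tones. Each behaviour was scored by Z-LaP Tracker, a DeepLabCut model, and averaged over 48 larvae per compound. Every value gives the compound mean minus the vehicle control mean, in percentage points.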

[2] = test system: Danio rerio larvae (5 dpf); test: difference in startle response vs DMSO (percentage points); higher = stronger startle than DMSO
How it was run: as §1

[3] = test system: Danio rerio larvae (5 dpf); test: difference in activity during first hour vs DMSO (percentage points); higher = more activity than DMSO
How it was run: as §1

[4] = test system: Danio rerio larvae (5 dpf); test: difference in habituation to acoustic stimuli vs DMSO (percentage points); higher = more habituation than DMSO
How it was run: as §1

[5] = test system: Danio rerio larvae (5 dpf); test: difference in combined optomotor response to red, green and blue moving lines vs DMSO (percentage points); higher = stronger optomotor response than DMSO
How it was run: as §1

| Structure (SMILES) | difference in excitability [1] | difference in startle response [2] | difference in activity during first hour [3] | difference in habituation to acoustic stimuli [4] | difference [5] |
| --- | --- | --- | --- | --- | --- |
| NS(=O)(=O)c1cc(C(=O)O)c(NCc2ccco2)cc1Cl [Furosemide] | 6.1 | -2.57 | 12 | -0.166 | 8.19 |
| C[C@@H](CN1CC(=O)NC(=O)C1)N1CC(=O)NC(=O)C1 [Dexrazoxane] | 5.16 | 0.825 | -0.0194 | 3.65 | 4.12 |
| OCCOCCN1CCN(C2=Nc3ccccc3Sc3ccccc32)CC1 [Quetiapine (hemifumarate)] | -1.54 | -3.79 | 16.8 | -4.99 | 10.6 |
| CN(C)CCC=C1c2ccccc2C=Cc2ccccc21 [Cyclobenzaprine (hydrochloride)] | 17.5 | -6.94 | 6.26 | -8.81 | 14.9 |
| CCc1cc2c(cc1CC)CC(NC[C@H](O)c1ccc(O)c3[nH]c(=O)ccc13)C2 [Indacaterol] | -0.786 | 4.28 | -1.22 | 3.2 | -2.46 |
| COC(=O)N(C)c1c(N)nc(-c2nn(Cc3ccccc3F)c3ncccc23)nc1N [Riociguat] | 1.63 | 0.148 | 7.75 | 4.38 | -2.92 |
| C#C[C@]1(O)CC[C@H]2[C@@H]3CCC4=Cc5oncc5C[C@]4(C)[C@H]3CC[C@@]21C [Danazol] | 6.6 | -7.24 | -23.6 | -10.4 | -17.8 |
| Cc1cn[nH]c1 [Fomepizole] | -1.56 | -0.451 | 3.73 | 2.38 | -2.44 |
| CNC(=O)c1cnn(-c2nc(N)c3ncn([C@@H]4O[C@H](CO)[C@@H](O)[C@H]4O)c3n2)c1 [Regadenoson] | -3.36 | 0.153 | 6.41 | -0.999 | 3.31 |
| Cl.N=C(N)NCCC[C@H](N)C(=O)O [L-Arginine (hydrochloride)] | 4.03 | -4.09 | 10.1 | 2.29 | 0.624 |
| OCCOc1ccc(/C(=C(/CCCl)c2ccccc2)c2ccccc2)cc1 [Ospemifene] | 6.62 | -3.99 | -12.6 | -8.31 | -16.5 |
| CC#CCC(C)[C@H](O)/C=C/[C@@H]1[C@H]2C/C(=C/CCCC(=O)O)C[C@H]2C[C@H]1O (stereo not given in full) [Iloprost] | -3.4 | -1.91 | 1.64 | -1.61 | 1.64 |
| OC[C@H]1O[C@@H](c2ccc(Cl)c(Cc3ccc(O[C@H]4CCOC4)cc3)c2)[C@H](O)[C@@H](O)[C@@H]1O [Empagliflozin] | 2.31 | -2.32 | 18.8 | -5.57 | 4.06 |
| C=CC[N+]1([C@H]2C[C@H]3[C@@H]4CC[C@H]5C[C@H](O)[C@@H](N6CCOCC6)C[C@]5(C)[C@H]4CC[C@]3(C)[C@H]2OC(C)=O)CCCC1 [Rocuronium (bromide)] | 14.3 | -3.01 | -1.74 | 4.51 | -2.53 |
| Nc1nc(N)c2nc(-c3ccccc3)c(N)nc2n1 [Triamterene] | -0.938 | 5.79 | 11.3 | -2.13 | 6.72 |
| C[C@H]1c2cccc(O)c2C(=O)C2=C(O)[C@]3(O)C(=O)C(C(N)=O)=C(O)[C@@H](N(C)C)[C@@H]3[C@@H](O)[C@@H]21 [Doxycycline (hyclate)] | 12.8 | 3.11 | 5.72 | 7.01 | -0.304 |
| NC(=O)c1ncn([C@@H]2O[C@H](CO)[C@@H](O)[C@H]2O)n1 [Ribavirin] | 3.64 | -0.473 | 21.8 | -4.01 | 5.68 |
| CC(=O)OCC(=O)[C@@]1(OC(C)=O)[C@@H](C)C[C@H]2[C@@H]3C[C@H](F)C4=CC(=O)C=C[C@]4(C)[C@@]3(F)[C@@H](O)C[C@@]21C [Diflorasone Diacetate] | 10.5 | -5.05 | -4.84 | -1.12 | -4.79 |
| Cc1nnc(C(=O)NC(C)(C)c2nc(C(=O)NCc3ccc(F)cc3)c(O)c(=O)n2C)o1 [Raltegravir (potassium salt)] | -0.288 | 1.86 | 0.698 | -5.1 | 5.8 |
| CC(=O)Nc1cccc(-n2c(=O)n(C3CC3)c(=O)c3c(Nc4ccc(I)cc4F)n(C)c(=O)c(C)c32)c1 [Trametinib] | 9.81 | 0.301 | 6.06 | 2.09 | 6.51 |
| CCCCc1oc2ccccc2c1C(=O)c1cc(I)c(OCCN(CC)CC)c(I)c1 [Amiodarone (hydrochloride)] | 8.93 | -3.14 | 8.93 | -15.9 | -11.8 |
| CSc1ccc2c(c1)N(CCC1CCCCN1C)c1ccccc1S2 (stereo not given) [Thioridazine (hydrochloride)] | 19.8 | -0.778 | 12.9 | -8.21 | -5 |
| COC(=O)[C@H](c1ccccc1Cl)N1CCc2sccc2C1 (racemic) [(±)-Clopidogrel (hydrochloride)] | 11.3 | 3.2 | -4.36 | -3.13 | 8.08 |
| Oc1ncnc2[nH]ncc12 [Allopurinol] | 0.512 | -2.34 | -0.131 | 0.54 | 1.46 |
| O=C(O)c1cc(/N=N/c2ccc(O)c(C(=O)O)c2)ccc1O [Olsalazine (sodium salt)] | -2.93 | 2.86 | 0.738 | -4.79 | -8.04 |
| CC[C@@H]1/C=C(\C)C[C@H](C)C[C@H](OC)[C@H]2O[C@@](O)(C(=O)C(=O)N3CCCC[C@H]3C(=O)O[C@H](/C(C)=C/[C@@H]3CC[C@H](Cl)[C@H](OC)C3)[C@H](C)[C@@H](O)CC1=O)[C@H](C)C[C@@H]2OC [Pimecrolimus] | 12 | -9.07 | 23 | -1.18 | -12.6 |

Reference: the supplement of paper PMC10515830
